For one assay, the target named is RHOH. In words: pooled miR-30 sensor sort-seq; sequence = guide strand. The note with it: shRNA.
Regarding AACACCTGCTGTACTCCCCGAT, the sensor-assay potency score (higher = more potent) was -0.621.

On to TGTTCTCGTACACTGTGGGCTT, for which the sensor-assay potency score (higher = more potent) was -0.393.

Consider TTCTGAAGGCGTCATTGCCGGC, for which the sensor-assay potency score (higher = more potent) was -1.35.

For AAGCGCACCAACAGAGAGGTTT, the sensor-assay potency score (higher = more potent) was -0.535.

With AAGGTCTCGGAGGTGAAGCGCA, the sensor-assay potency score (higher = more potent) is -0.81.

For AATTTCACCAATCCACTTGTTC, the sensor-assay potency score (higher = more potent) was -0.62.

As for TCCATGAAGACGTCCACCCCTG, the sensor-assay potency score (higher = more potent) is -1.1.

Turning to TACACTGTGGGCTTGTAGGCCT, the sensor-assay potency score (higher = more potent) was -0.53.

In the case of TAAGGGCTGAGCACTCCAGGTA, the sensor-assay potency score (higher = more potent) was -0.636.

Regarding TTGTAGAGTGTAGTTAGTGAAA, the sensor-assay potency score (higher = more potent) was -1.62.

As to TTGATGGAGAAGAGCCTCCTTC, the sensor-assay potency score (higher = more potent) is -0.911.

TTCTTCAAGTTCAGGAATGAGT: the sensor-assay potency score (higher = more potent) is -0.86.

On to TAGCACATCAGCACCACGTCTG, for which the sensor-assay potency score (higher = more potent) amounted to 0.265.

Turning to TCCGGGAAGGTCTCGGAGGTGA, the sensor-assay potency score (higher = more potent) was -1.75.

For TTCCATGGCATTGACGCAGGAG, the sensor-assay potency score (higher = more potent) worked out at 0.27.

Sequence TTCACTTGTAGAGTGTAGTTAG displayed a sensor-assay potency score (higher = more potent) of 0.0342.

For a further assay, the target named is RHOJ. The description is as above. To be noted: shRNA.
In turn, AACATCTTCTTCTCGTCGTTGC displayed a sensor-assay potency score (higher = more potent) of 0.438.

For TTCTCTTTCATATACAGCAAAC, the sensor-assay potency score (higher = more potent) is -1.56.

For TTCTTCTCGTCGTTGCCCCTGC, the sensor-assay potency score (higher = more potent) was -0.309.

Turning to TTGGCTGCCATTCTCATCCCTG, the sensor-assay potency score (higher = more potent) was -0.433.

TTTGAGACCTTTCTGAGTCAGA: the sensor-assay potency score (higher = more potent) was -0.62.

Take TTCAACATCTTCTTCTCGTCGT: the sensor-assay potency score (higher = more potent) was found to be 0.937.

Regarding TTGACTTTGTTTTTGATGCGAT, the sensor-assay potency score (higher = more potent) is -0.0639.

TAGCACTGTGCTCCGATCGCTT: the sensor-assay potency score (higher = more potent) was -0.602.

Sequence TCAACATCTTCTTCTCGTCGTT returned a sensor-assay potency score (higher = more potent) of 0.0564.

TTTCTCTTTCATATACAGCAAA: the sensor-assay potency score (higher = more potent) is -0.918.

For TTCTGAGTCAGAGCTGAACATT, the sensor-assay potency score (higher = more potent) is -1.66.

Consider ATAGTGGTCAAACACAGTGGGC, for which the sensor-assay potency score (higher = more potent) was -0.911.

Another assay deals with RIC8A. Described as above. To be noted: shRNA.
For the sequence TACACTCTCCTTCAGCCTGTGT, the sensor-assay potency score (higher = more potent) was -1.16.

Consider TACAACATCCATGTCTGCGGAC, for which the sensor-assay potency score (higher = more potent) was -0.737.

As for TTTGAGGATCTCCATGGCCCGC, the sensor-assay potency score (higher = more potent) was -1.76.

With TTGTTCCGCAGCATCTCCCCAA, the sensor-assay potency score (higher = more potent) is -0.652.

For the sequence TAGTCTCGCACATGGCATCCTG, the sensor-assay potency score (higher = more potent) is -1.08.

For TTGGGCATCATCAAACGTGAAG, the sensor-assay potency score (higher = more potent) was -0.89.

In the case of AACATCCAGACACTTGAGGGGC, the sensor-assay potency score (higher = more potent) was -0.627.

With TGGGCCTTCAGGAACTTCCTGG, the sensor-assay potency score (higher = more potent) was -0.964.

For the sequence AAGAACTGGACATCGTGGGGGA, the sensor-assay potency score (higher = more potent) worked out at 0.415.

For TTCACTCCCATGAACTCCGTGG, the sensor-assay potency score (higher = more potent) came to 0.138.

On to TTCTAGCACAAGAAGACCGTTG, for which the sensor-assay potency score (higher = more potent) is 0.199.

On to TTTCAGCTCCTGAAACAGCTGC, for which the sensor-assay potency score (higher = more potent) is -0.481.

Values taken from the OligoGym collection.
Note: reference of the scale not given here.
